# Results from PubChem BioAssay AID932 (The Scripps Research Institute Molecular Screening Center, 2007).
# Hit rate of the full screen: of about 200,000 compounds, about 5,100 (2.5%) were called active. Many of the other results were omitted from the sample, so actives are more common in it than they were. Unmarked numbers belong to inactive results.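 Rule for the calls: active = activation above the screen-wide mean activation plus 3 SD (cut at about 130% in these data); inactive = the rest.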 Where a SMILES comes first, the peptide text is derived from it. The star is where a group is joined. OPac = O=C(CO*)c1ccccc1; Bz = O=C(c1ccccc1)*
# Test: STAT1 signaling activators, primary screen, cell-based, HTS, luciferase reporter (AID 932);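 note: raw ratio to IFN-gamma control signal so 100% means no change and 0% no light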
# Conditions: NIH 3T3 STAT1-luciferase reporter, IFN-gamma, luminescence; at 5.5 µM; hits give high values; 100% = IFN-gamma alone, no compound
row,Structure (SMILES),activation (% of control)
1,CCOc1ccc2nc(NCCNS(=O)(=O)c3ccccc3)c(C#N)cc2c1,102%
2,CCOc1ccc(C(C)=O)cc1CSc1nnc(-c2ccncc2)n1CCOC,99.7%
3,CCOc1ccc(/C=N/Nc2nncc(-c3ccccc3)n2)cc1OC,107%
4,O=C(Nc1ccc2sc3ccccc3c(=O)c2c1)c1ccccc1Cl,144% (active)
5,Cc1cc(C)c2nc(NC(=O)c3ccc4c(c3)OCO4)sc2c1,98.5%
6,Cc1ccc(C(=O)/C=C/Nc2ccc(S(=O)(=O)Nc3onc(C)c3C)cc2)cc1,142% (active)
7,O=C(CSc1ccsc1[N+](=O)[O-])N1CCCCC1,94.8%
8,Cc1cc(NS(=O)(=O)c2ccc(NC(=O)c3cccc(OC(F)F)c3)cc2)nc(C)n1,105%
9,CCn1nc(C(=O)OCC(=O)N2c3ccccc3CC2C)c2ccccc2c1=O (stereo unspecified),94.7%
10,Cc1cc(C(=O)NNC(=S)Nc2ccccc2C)cs1,130% (active)
11,COc1cccc(C(=O)Nc2ccc(N3CCCC3)cc2)c1,127%
12,COc1ccc(-c2nn3c(-c4ccccc4)nnc3s2)cc1OC,114%
13,CCCCc1ccc(NC(=S)NCCCN2CCOCC2)cc1,96.5%
14,Cc1nc2ccc(NC(=O)C(F)(F)F)cc2o1,95.8%
15,CCOc1ccc2nc(/N=C/c3nc(-c4ccccc4)oc3O)sc2c1,104%
16,COc1ccc2c(c1)CCc1c(C(=O)N3CCCC3)noc1-2,131% (active)
17,Cc1ccc(NC(=O)c2oc3ccccc3c2C)c([N+](=O)[O-])c1,100%
18,Cc1ccc(NC(=O)C(=O)NCc2ccco2)c(C)c1,126%
19,CCn1c(CNS(=O)(=O)c2ccc(Cl)cc2)n[nH]c1=S,94.3%
20,CC(C)c1ccc(Nc2ncccc2C#N)cc1,135% (active)
21,O=C(CNC(=O)c1ccccc1)NCC(=O)OCC(=O)c1ccccc1 (Bz-Gly-Gly-OPac),101%
22,Cc1cccc(-n2c(C)cc(/C=N\NC(=O)c3cccs3)c2C)c1,140% (active)
23,COc1ccc(NC(=O)/C(C#N)=C\c2cc(OC)c(OCc3ccc(C(=O)O)cc3)cc2Br)cc1,96.6%
24,Cc1cc(NC(=O)c2cnn3cccnc23)n(-c2ccccc2)n1,89.3%
25,CCOc1cc(/C=C(/C#N)c2ccc(Cl)cc2)cc(Cl)c1OCC(=O)O,56.1%
26,CCC(=O)Nc1ccc(C(=O)Nc2cc(C)on2)cc1,107%

row,Structure (SMILES),activation (% of control)
1,O=C1CC(c2ccccc2)=NN1c1ccc([N+](=O)[O-])cc1,104%
2,CC(=O)Nc1ccc(/C=N/NC(=O)c2cccs2)cc1,136% (active)
3,COc1ccc(OCc2ccc(-c3nc4ccccc4c(=O)n3N)o2)cc1,127%
4,COc1cccc(CC2(CO)CCN(Cc3cnc(-c4cccc(C)c4)nc3)CC2)c1,99.5%
5,COC(=O)c1ccc(CN2CCN(CCCc3ccccc3)C(CCO)C2)cc1 (stereo unspecified),96.7%
6,c1c2c(cc3sc(N4CCCCC4)nc13)OCCO2,56.4%
7,COc1ccc(-c2noc(COc3ccc(Cl)c(C)c3)n2)cc1,93.9%
8,CCC(CC)c1nnc(NC(=O)c2nn(C)c(=O)c3ccccc23)s1,102%
9,O=C(Nc1ccc(Cl)cn1)Nc1cccs1,123%
10,CCNC(=O)N1c2ccccc2Sc2ccccc21,98%
11,CN(C(=O)CSc1nnnn1-c1ccccc1)C1CCCCC1,103%
12,Cc1ccc(/C=N/NC(=O)Cn2ccc(C(F)(F)F)n2)o1,94.7%
13,CC(=O)Nc1ccc(/C(C)=N/NC(=O)CN(c2ccccc2Br)S(C)(=O)=O)cc1,97.6%
14,Cc1ccc(-c2nc3ccccc3[nH]2)cc1N,118%
15,COCCn1c(C)cc(C2=NNC(=Nc3ccc(F)cc3)SC2)c1C,133% (active)
16,C/C(=C\C(=O)c1ccc(Br)cc1)N1CCCCC1,105%
17,Cc1cccc(S(=O)(=O)CC(=O)Nc2nc(-c3ccccc3)cs2)c1,105%
18,COC(=O)c1sc(NC(=O)c2csc3c2CCCC3)nc1C,149% (active)
19,CC(=O)Cc1nsc(NC(=O)c2csc3c2CCCC3)n1,102%
20,CCC(=O)NC(=Nc1nc2ccccc2s1)NC(=O)CC,180% (active)
21,O=C(OCc1ccccc1F)c1ccc2c(c1)OCCO2,139% (active)
22,O=C(Nc1ccc2c(c1)CCC2)c1ccc(Br)s1,165% (active)
23,O=C(Nc1nnc(C2COc3ccccc3O2)o1)c1ccc(F)cc1 (stereo unspecified),98.5%
24,NC(N)=N/N=C/c1ccc(Cl)c([N+](=O)[O-])c1,93.6%
25,CCOC(=O)N1CCN(Cc2nc(Cc3cccc(C(F)(F)F)c3)no2)CC1,97.5%
26,O=C(Nc1ccc2nccnc2c1)c1ccco1,127%

row,Structure (SMILES),activation (% of control)
1,CC(OC(=O)CNS(=O)(=O)/C=C/c1ccccc1)C(=O)Nc1ccc(S(=O)(=O)N2CCCC2)cc1 (stereo unspecified),89%
2,CCOC(=O)c1ccc(NC(=O)c2cc(=O)[nH]c3ccccc23)cc1,102%
3,O=C(c1cnn(-c2ccc(Cl)cc2)c1)c1ccccc1O,137% (active)
4,CCC(=O)Oc1cccc(C(=O)Nc2ccc(-c3nnc(-c4ccco4)o3)cc2)c1,104%
5,O=c1oc2ccccc2cc1-c1cn(-c2ccccc2)c(=S)[nH]1,28.6%
6,Fc1ccc2c(c1)C(c1cccnc1)=NNC(c1cccs1)=N2,103%
7,CC(C)(C)NS(=O)(=O)c1ccc(NC(=O)NC2CCCCC2)cc1,103%
8,Cc1ccc(NC(=O)c2csc3c2CCCC3)cc1,176% (active)
9,CNC(=S)Nc1ccc([N+](=O)[O-])cc1,96.9%
10,Cn1c(=O)c2c(ncn2CCc2ccccc2)n(C)c1=O,101%
11,COc1cc(/C=N\Nc2ccc([N+](=O)[O-])cn2)ccc1OCC(=O)O,98%
12,OCCCN1c2ccccc2Nc2nnc(-c3ccccc3)cc21,156% (active)
13,COc1ccccc1Nc1ncnc2c1oc1ccccc12,137% (active)
14,C#CCOCCOCCOCCNc1nc(N2CCN(C(=O)[C@H](Cc3ccc(O)cc3)n3cc(C(N)CC(C)C)nn3)CC2)nc(N2CCN(C(=O)[C@H](CCC(=O)O)n3cc(C(N)[C@H](C)CC)nn3)CC2)n1 (stereo partly specified),99.5%
15,COc1cc(NC(=O)CSc2nnc3ccc(-c4ccncc4)nn23)cc(OC)c1,104%
16,O=C(N/N=C/c1ccccn1)C12CC3CC(CC(C3)C1)C2,103%
17,CCOc1ccc(OCc2cccc(C(=O)N(CC)CC)c2)cc1,43.9%
18,Cc1ccc2nc3n(c(=O)c2c1)CCC3,106%
19,O=c1[nH]n(-c2ccc([N+](=O)[O-])cc2)c(=O)c2ccccc12,101%
20,CSc1ccc(C#N)cc1NC(=O)c1cccc(Cl)c1,106%
21,CC1=CC2=NC(=O)CC(C)(C(=O)N(CC(=O)NC(C)(C)C)Cc3ccccc3)N2C=C1 (stereo unspecified),106%
22,COc1ccc(CCNC(=O)c2ccco2)cc1,109%
23,Cc1[nH]n(-c2ccc(Cl)cc2)c(=O)c1/C=N/n1c(C)nc2ccccc2c1=O,99.3%
24,CC(C)(C)C1CCC(=NNC(=O)c2cc(-c3ccccc3)n[nH]2)CC1 (stereo unspecified),113%
25,CC(=O)c1cnc(-c2ccccc2)s1,116%
26,O=C(O)c1ccc(NS(=O)(=O)c2ccc3c(c2)C(=O)c2cc(S(=O)(=O)Nc4ccc(C(=O)O)cc4)ccc2-3)cc1,95.5%

row,Structure (SMILES),activation (% of control)
1,Cc1cc(N/C=C\C(=O)c2ccc(Cl)c(Cl)c2)no1,135% (active)
2,NS(=O)(=O)c1ccc(NC(=S)NNC(=O)c2cccs2)cc1,104%
3,C/[N+]([O-])=C\c1ccc([N+](=O)[O-])o1,99.5%
4,Cc1ccc(NC(=O)CC2S/C(=N/N=C3\CCCc4ccccc43)NC2=O)cc1 (stereo unspecified),107%
5,O=c1c(-c2ccccc2)coc2c(CN3CCOCC3)c(O)ccc12,100%
6,O=C(Nn1c(SCc2ccc([N+](=O)[O-])cc2)nc2ccccc2c1=O)c1ccc(F)cc1,150% (active)
7,COc1cc(-c2cc(C(=O)OCC(=O)Nc3ccc4c(c3)OCO4)c3ccccc3n2)cc(OC)c1OC,91.2%
8,O=C(CSCc1cccs1)N1CCCC1,129% (active)
9,O=C(O)c1ccn(COc2ccc(Br)cc2)n1,101%
10,CN(c1ccccc1)S(=O)(=O)c1ccc(Cl)c(C(=O)NCCc2c[nH]c3ccccc23)c1,95%
11,CSCCC(=O)N1CCCC(CNC(=O)c2ccccc2Cl)C1 (stereo unspecified),96.7%
12,Cc1ccc(C)c(-n2ccnc2SCC(N)=O)c1,102%
13,O=[N+]([O-])c1cccc(Nc2c3ccccc3nc3ccccc23)c1,98%
14,CC(O)CNCCOc1cccc(Oc2ccccc2)c1 (stereo unspecified),102%
15,c1ccc(CN2CCC(N=C3NN=C(c4ccc5c(c4)OCCO5)CS3)CC2)cc1,114%
16,CN1CCN(c2ccc(NC(=O)c3ccc4c(c3)OCCO4)cc2Cl)CC1,144% (active)
17,CC(=O)c1cnc(SCC(=O)O)nc1C,108%
18,Cc1ccc(NCc2n[nH]c(=S)n2-c2ccccc2)cc1Cl,114%
19,Cc1cccc(NC(=S)N(CCN(C)C)C(C)c2ccco2)c1 (stereo unspecified),97.6%
20,Cc1nc2ccccn2c1C(=O)NN=C1CCN(C)CC1,96.3%
21,COc1ccc(C=Nc2cccc3ncccc23)cc1,99.7%
22,Cc1ccc(NC(=S)N(CCN2CCCCC2)Cc2ccco2)cc1C,98%
23,O=C(Nc1nc2ccccc2s1)c1ccc2c(c1)OCO2,130% (active)
